Measured values reported in PubChem BioAssay (EPA / NIEHS).
“And” between values parts separate entries of the source, which are not always exact repeats. Equal values may be shown once. More than one record can exist for a structure, and the calls need not agree. The source made the active and inactive calls. The calls were made as follows: active = hit-call score of the fitted dose curve at least 0.9, where 1 is the maximum; inactive = score below 0.9.

Columns and labels:
[1] = read-out: Interleukin-6 (IL6), IL6 (gene 3569); assay: BSK_CASM3C_IL6: BioMAP Diversity Plus: CASM3C Assay for Interleukin-6 (IL6) Biomarker Activity for (AID 2283040); conditions: primary human coronary artery smooth muscle cells; actives raise or lower the signal
[2] = read-out: Tissue plasminogen activator (tPA), PLAT (gene 5327); assay: BSK_BE3C_tPA: BioMAP Diversity Plus: BE3C Assay for Tissue plasminogen activator (tPA) Biomarker Activity (AID 2283041); conditions: primary human bronchial epithelial cells; actives raise or lower the signal
Outline: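 ELISA read-out of tPA on human primary bronchial epithelial cells, 24 h post-dosing; bidirectional fit vs DMSO negative control/baseline.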

[3] = read-out: Interleukin-8 (IL8), CXCL8 (gene 3576); assay: BSK_CASM3C_IL8: BioMAP Diversity Plus: CASM3C Assay for Interleukin-8 (IL8) Biomarker Activity (AID 2283042); conditions: primary human coronary artery smooth muscle cells; actives raise or lower the signal;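 also: IL-8 protein level quantified by ELISA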
[4] = read-out: Human Leukocyte Antigen - DR isotype (HLADR), HLA-DRA (gene 3122); assay: BSK_CASM3C_HLADR: BioMAP Diversity Plus: CASM3C Assay for Human Leukocyte Antigen - DR isotype (HLADR) Biomarker Activity (AID 2283043); conditions: primary human coronary artery smooth muscle cells; actives raise or lower the signal;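 also: cell-surface HLA-DR protein level quantified by ELISA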
[5] = read-out: Macrophage colony-stimulating factor (MCSF), CSF1 (gene 1435); assay: BSK_CASM3C_MCSF: BioMAP Diversity Plus: CASM3C Assay for Macrophage colony-stimulating factor (MCSF) Biomarker Activity (AID 2283044); conditions: primary human coronary artery smooth muscle cells; actives raise or lower the signal;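 also: M-CSF protein amount quantified by ELISA after 24 h exposure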
[6] = read-out: Low-density lipoprotein receptor (LDLR), LDLR (gene 3949); assay: BSK_CASM3C_LDLR: BioMAP Diversity Plus: CASM3C Assay for Low-density lipoprotein receptor (LDLR) Biomarker Activity (AID 2283045); conditions: primary human coronary artery smooth muscle cells; actives raise or lower the signal;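 also: LDLR protein level on the cell surface quantified by ELISA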
[7] = read-out: Monocyte Chemoattractant Protein-1 (MCP1), CCL2 (gene 6347); assay: BSK_CASM3C_MCP1: BioMAP Diversity Plus: CASM3C Assay for Monocyte Chemoattractant Protein-1 (MCP1) Biomarker Activity (AID 2283046); conditions: primary human coronary artery smooth muscle cells; actives raise or lower the signal;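 also: MCP-1 level quantified by ELISA 24 h after dosing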
[8] = BSK_CASM3C_Proliferation: Cell Proliferation Assessment in the BioMAP Diversity Plus: CASM3C Assay (AID 2283047); conditions: primary human coronary artery smooth muscle cells;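 also: sulforhodamine B total protein stain as relative cell number at 560 nm; sub-confluent cells exposed 48 h before staining; fitted both ways against DMSO so gain or loss of cell number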
[9] = read-out: Monokine induced gamma interferon (MIG), CXCL9 (gene 4283); assay: BSK_CASM3C_MIG: BioMAP Diversity Plus: CASM3C Assay for Monokine induced gamma interferon (MIG) Biomarker Activity (AID 2283048); conditions: primary human coronary artery smooth muscle cells; actives raise or lower the signal;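 also: MIG protein level measured by ELISA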
[10] = read-out: serum amyloid A (SAA), SAA1 (gene 6288); assay: BSK_CASM3C_SAA: BioMAP Diversity Plus: CASM3C Assay for serum amyloid A (SAA) Biomarker Activity (AID 2283049); conditions: primary human coronary artery smooth muscle cells; actives raise or lower the signal;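 also: SAA protein level quantified by ELISA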
[11] = BSK_CASM3C_SRB: Viability Assessment in the BioMAP Diversity Plus: CASM3C Assay (AID 2283050); conditions: primary human coronary artery smooth muscle cells;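 also: total protein by SRB staining as cytotoxicity measure in parallel cultures; cells exposed to compound for 24 h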
[12] = read-out: Thrombomodulin, THBD (gene 7056); assay: BSK_CASM3C_Thrombomodulin: BioMAP Diversity Plus: CASM3C Assay for Thrombomodulin Biomarker Activity (AID 2283051); conditions: primary human coronary artery smooth muscle cells; actives raise or lower the signal;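 also: thrombomodulin protein level measured by ELISA 24 h after dosing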
[13] = read-out: Tissue Factor, F3 (gene 2152); assay: BSK_CASM3C_TissueFactor: BioMAP Diversity Plus: CASM3C Assay for Tissue Factor Biomarker Activity (AID 2283052); conditions: primary human coronary artery smooth muscle cells; actives raise or lower the signal;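 also: cell surface tissue factor protein level read by ELISA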
[14] = read-out: Interferon-gamma inducible Protein 10 (IP10), CXCL10 (gene 3627); assay: BSK_hDFCGF_IP10: BioMAP Diversity Plus: hDFCGF Assay for Interferon-gamma inducible Protein 10 (IP10) Biomarker Activity (AID 2283053); conditions: primary human foreskin fibroblasts; actives raise or lower the signal
Outline: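 ELISA read-out of IP-10 (CXCL10) from primary human skin fibroblasts, 24 h after compound addition. Gain or loss of signal versus DMSO baseline, bidirectional curve fitting.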

[15] = read-out: Urokinase-type plasminogen activator receptor (uPAR), PLAUR (gene 5329); assay: BSK_CASM3C_uPAR: BioMAP Diversity Plus: CASM3C Assay for Urokinase-type plasminogen activator receptor (uPAR) Biomarker Activity (AID 2283054); conditions: primary human coronary artery smooth muscle cells; actives raise or lower the signal;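 also: cell-surface uPAR protein level quantified by ELISA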
[16] = read-out: Vascular cell adhesion molecule 1 (VCAM1), VCAM1 (gene 7412); assay: BSK_CASM3C_VCAM1: BioMAP Diversity Plus: CASM3C Assay for Vascular cell adhesion molecule 1 (VCAM1) Biomarker Activity (AID 2283055); conditions: primary human coronary artery smooth muscle cells; actives raise or lower the signal;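 also: VCAM-1 protein level quantified by ELISA on the cells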
[17] = read-out: Collagen III, COL3A1 (gene 1281); assay: BSK_hDFCGF_CollagenIII: BioMAP Diversity Plus: hDFCGF Assay for Collagen III Biomarker Activity (AID 2283056); conditions: primary human foreskin fibroblasts; actives raise or lower the signal
Outline: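 ELISA readout of Collagen III in human dermal (foreskin) fibroblasts, taken 24 h post-treatment. Gain or loss relative to DMSO vehicle fitted in both directions.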

[18] = read-out: Epidermal growth factor receptor (EGFR), EGFR (gene 1956); assay: BSK_hDFCGF_EGFR: BioMAP Diversity Plus: hDFCGF Assay for Epidermal growth factor receptor (EGFR) Biomarker Activity (AID 2283057); conditions: primary human foreskin fibroblasts; actives raise or lower the signal
Outline: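 ELISA readout of EGFR on human dermal fibroblasts (primary foreskin cells), 24 h post-dosing; bidirectional curve fit vs DMSO baseline, gain or loss of signal scored.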

[19] = read-out: Interleukin-8 (IL8), CXCL8 (gene 3576); assay: BSK_hDFCGF_IL8: BioMAP Diversity Plus: hDFCGF Assay for Interleukin-8 (IL8) Biomarker Activity (AID 2283058); conditions: primary human foreskin fibroblasts; actives raise or lower the signal
Outline: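 IL-8 levels read by ELISA at 24 hours after dosing human skin fibroblast cultures. Parallel SRB staining assessed overt cytotoxicity, and gain or loss of signal was fitted against DMSO control.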

[20] = BSK_hDFCGF_Proliferation: Cell Proliferation Assessment in the BioMAP Diversity Plus: hDFCGF Assay (AID 2283059); conditions: primary human foreskin fibroblasts;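 also: curves fitted for both rise and fall of signal versus DMSO baseline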
Outline: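 This proliferation readout used SRB total-protein staining of human foreskin fibroblasts […], normalized to DMSO with bidirectional curve fitting.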

Measured: AC50

O=[N+]([O-])c1cc(C(F)(F)F)c(Cl)c([N+](=O)[O-])c1Nc1ncc(C(F)(F)F)cc1Cl
inactive: [1] | [6] | [12] | [13]
active: [1] 3.6 µM | [2] 20 µM | [3] 4.49 µM and 10.8 µM | [4] 2.16 µM and 10 µM | [5] 1.72 µM and 6.05 µM | [7] 4.23 µM and 9.83 µM | [8] 2.28 µM and 1.22 µM | [9] 3.98 µM and 8.05 µM | [10] 3.5 µM and 6.78 µM | [11] 2.04 µM and 5.51 µM | [13] 5.69 µM | [14] 2.13 µM and 7.1 µM | [15] 3.29 µM and 5.5 µM | [16] 2.86 µM and 7.2 µM | [17] 1.83 µM and 11.7 µM | [18] 1.92 µM and 5.48 µM | [19] 2.78 µM and 11.7 µM | [20] 546 nM and 1.8 µM

COc1cccc(C(=O)NN(C(=O)c2cc(C)cc(C)c2)C(C)(C)C)c1C
inactive: all assays above

CCCOc1nn(C(=O)NS(=O)(=O)c2ccccc2C(=O)OC)c(=O)n1C
inactive: all assays above

CCOP(=O)(OCC)Oc1cc(C)nc(C(C)C)n1
active: [6] 20 µM | [17] 31.7 µM | [20] 25.9 µM
inactive: all other assays above

CCOP(=S)(OCC)Oc1ccc([N+](=O)[O-])cc1
active: [12] 15.4 µM | [14] 20 µM | [20] 14.2 µM
inactive: all other assays above

CCOP(=S)(OCC)Oc1ccc2c(C)c(Cl)c(=O)oc2c1
active: [8] 20 µM | [14] 27.9 µM | [17] 20 µM
not listed: [20]
inactive: all other assays above

CCOP(=S)(Oc1cnc(C(C)(C)C)nc1)OC(C)C (stereo unspecified)
active: [8] 32.2 µM | [12] 20 µM | [14] 29.2 µM | [17] 31.3 µM | [20] 31.7 µM
inactive: all other assays above

S=C1NCCN1
inactive: all assays above

CC[C@H](C)[C@H]1O[C@]2(C=C[C@@H]1C)C[C@@H]1C[C@@H](C/C=C(\C)[C@@H](O[C@H]3C[C@H](OC)[C@@H](O[C@H]4C[C@H](OC)[C@@H](NC)[C@H](C)O4)[C@H](C)O3)[C@@H](C)/C=C/C=C3\CO[C@@H]4[C@H](O)C(C)=C[C@@H](C(=O)O1)[C@]34O)O2
inactive: [1] | [2] | [6] | [12] | [13]
active: [3] 14.2 µM | [4] 12.6 µM | [5] 11.6 µM | [7] 12.9 µM | [8] 5.53 µM | [9] 13.7 µM | [10] 9.71 µM | [11] 11.6 µM | [14] 4.28 µM | [15] 12.3 µM | [16] 12 µM | [17] 5.53 µM | [18] 11.7 µM | [19] 6.99 µM | [20] 1.43 µM

CC(Oc1cccc(Cl)c1)C(=O)O (stereo unspecified)
inactive: all assays above

CNc1cnn(-c2cccc(C(F)(F)F)c2)c(=O)c1Cl
inactive: all assays above

CCC(=NOC/C=C/Cl)C1=C(O)CC(C2CCOCC2)CC1=O (stereo unspecified)
inactive: all assays above
